# Screening data from PubChem BioAssay.
# A selection: hits, their analogues and other compounds. The true share with any hit is near 1.6%.
# PriA SSB inh: inhibitors of Klebsiella pneumoniae PriA binding to SSB C-terminal tail | inhibition, % at 33 µM | AlphaScreen SSBct-PriA binding, biotinylated peptide | actives 0.6% (n = 430,000); in the data active means inhibition mostly above about 37%, no sharp cut-off; inactive means mostly below about 20%
# PrPC TRFRET: cell surface PrPC inhibition, primary TR-FRET screen. TR-FRET read-out. inhibition, % at 13.8 µM. actives 0.43% (n = 370,000); in the data active means inhibition above about 24%
# 3CLpro inhibitor: SARS-CoV 3CLpro protease inhibition; inhibition, % at 6 µM; AID 1706; recombinant SARS-CoV 3CLpro, quenched FRET peptide cleavage; P0C6X7; actives 0.14% (n = 290,000); in the data active means inhibition above about 12%
# PfHsp40 yeast: rescue of PfHsp40-mediated yeast toxicity; actives 0.68% (n = 340,000); S. cerevisiae expressing PfHsp40, growth rescue, ATP luminescence; growth rescue, % at 12.5 µM; AID 504582; in the data active means growth rescue above about 28%, passing the limit was not always enough;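 further: yeast W303a lacking pdr1 and pdr3 grown in galactose medium; growth measured after three days at 30 °C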
# BH1578 lux ind: inducers of Vibrio cholerae quorum light production without autoinducers; V. cholerae BH1578 lux reporter, luminescence, 6 h; activation, % at 18.7 µM; actives 0.16% (n = 350,000); AID 588436; in the data active means activation mostly above about 9.7%, no sharp cut-off
# PrP 5UTR inh: suppresses PrP 5' UTR mRNA reporter expression; cell-based PrP 5' UTR mRNA reporter, plate reader; inhibition, % (concentration not given with the values); actives 0.35% (n = 340,000); in the data active means inhibition above about 52%
# A number is an active result; i = inactive; nt = not tested or not shown; + = active, no number; ! = not active in a repeat.
SMILES,PriA SSB inh,PrPC TRFRET,3CLpro inhibitor,PfHsp40 yeast,BH1578 lux ind,PrP 5UTR inh
Cn1nc(C(=O)Nc2nc(-c3ccccn3)cs2)c2ccccc2c1=O,43,i,nt,i,i,i
CCc1ccc(-c2cn(C3CCCCC3)c(=S)[nH]2)cc1,i,i,i,90.9,i,i
N#CC(c1ccc(Cl)cc1)c1nc2ccccc2nc1C(F)(F)F (configuration not stated),i,i,i,53,i,i
O=C(CCSc1ccc(Br)cc1)c1ccc(O)cc1,i,i,i,537,i,i
CS(=O)(=O)NCCCn1nc(-c2cccs2)ccc1=O,i,nt,nt,nt,nt,nt
O=C(N[C@@H](Cc1ccccc1)C(=O)CCl)OCc1ccccc1,i,i,nt,319.9,i,i
O=C(NCC1CC(=O)N(c2ccc3c(c2)OCO3)C1)Nc1cccs1 (configuration not stated),i,nt,nt,nt,nt,nt
CC(C)Nc1nc(NC(C)C)nc(N(C)C(N)=O)n1,i,i,i,i,i,i
COc1ccc(-c2coc3c(CN4CCOCC4)c(O)ccc3c2=O)cc1,i,i,i,i,12.7,i
O=C(O)CC/C(=N/Nc1ccc([N+](=O)[O-])cc1)C(=O)O,nt,i,i,135,i,i
O=C(CSc1ncnc2scc(-c3ccccc3)c12)Nc1nsc(-c2ccccc2)n1,i,nt,nt,nt,nt,nt
CN1CCCC1CCNC1C2CC3CC(C2)CC1C3 (configuration not stated),41,i,i,i,i,i
CCc1cccc(NC(=S)Nc2cccc3ccccc23)c1,38,i,i,i,i,i
COc1ccc(NC(=O)Cc2csc(Nc3ccc(F)cc3)n2)c(OC)c1,i,nt,nt,nt,nt,nt
Cc1ccc(CN2CC(C(=O)N(Cc3nnc(-c4ccccc4Cl)o3)C3CC3)CC2=O)cc1 (configuration not stated),i,i,nt,561,i,i
Cc1cc(C)c(S(=O)(=O)Nc2nc3ccccc3[nH]2)c(C)c1,i,nt,nt,nt,nt,nt
c1ccc(-c2csc(Nc3ncccn3)n2)nc1,69.9,nt,nt,nt,nt,nt
CCn1cc(/C=N\NC(=O)c2ccc3c(c2)c(C)c(C)n3Cc2ccccc2)c(C)n1,nt,i,i,71.7,i,i
O=C(NC[C@@H](c1ccco1)N1CCOCC1)NC1CCCCC1,i,nt,nt,nt,nt,nt
C/C(=N\NC(=O)c1ccc(O)cc1)c1cccc(NC(=O)c2ccc(Cl)cc2)c1,nt,i,nt,44.3,i,i
CCCCC(=O)NC(c1ccc(OC)cc1)c1ccc2cccnc2c1O (configuration not stated),nt,i,nt,nt,i,nt
CNC(=O)c1ccc(NC(=O)/C=C/c2cccc(F)c2)cc1,i,i,i,114.2,i,i
O=S(=O)(NCC(c1cccnc1)N1CCc2ccccc2C1)c1ccccc1 (configuration not stated),i,i,i,i,i,i
Cc1cc2c(cc1C)NC(CC(=O)Nc1ccccc1C#N)C(=O)N2 (configuration not stated),i,nt,nt,nt,nt,nt
O=C(COC(=O)c1c[nH]c2ccccc12)NC1CCCC1,i,i,nt,i,i,nt
SMILES,PriA SSB inh,PrPC TRFRET,3CLpro inhibitor,PfHsp40 yeast,BH1578 lux ind,PrP 5UTR inh
OCCOCc1ccc(O)c2ncccc12,139.5,nt,nt,nt,nt,nt
CCc1nc(SCc2nc3ccccc3[nH]2)c2oc3ccccc3c2n1,i,i,i,41.5,i,i
O=c1ccnc(Sc2ncccc2[N+](=O)[O-])[nH]1,i,i,i,i,i,i
CCOC(=O)c1ccc2nc(C)c(C)nc2c1,i,i,i,i,i,i
CC(=O)Oc1ccc(-c2csnn2)cc1,i,i,i,i,i,i
CCOc1cc(-c2nnc(NC(=O)c3cc([N+](=O)[O-])cc([N+](=O)[O-])c3)o2)cc(OCC)c1OCC,i,nt,nt,nt,nt,nt
Nc1nonc1-n1nnc(C(=O)N/N=C/c2cccc(F)c2)c1CN1CCCCCC1,nt,i,nt,i,i,i
O=[N+]([O-])c1ccc(C=Nc2cccc3ccccc23)s1,52.6,nt,i,i,i,i
O=C(O)c1cc[c]([Hg][Cl])cc1,i,nt,nt,575,i,i
CCN(CC)S(=O)(=O)c1ccc(Cl)c(C(=O)Nc2ccc(Cl)cc2[N+](=O)[O-])c1,42.8,i,i,i,i,i
COc1cccc(OC)c1C(=O)OCC(=O)Nc1cccnc1Cl,i,i,i,57.6,i,i
Nc1ccc(O)c(-c2nc3ccccc3s2)c1,i,i,i,i,i,i
Cc1nc(N2C(=O)C(=O)C(=C(O)c3ccc(F)cc3)C2c2ccco2)sc1C (configuration not stated),i,nt,nt,nt,nt,nt
CCn1nnc(NC(=O)Cc2ccc(Cl)cc2)n1,i,i,i,i,i,i
COc1cc(OC)cc(C(=O)/C=C2\Sc3ccccc3N2C)c1,i,i,i,i,i,i
CCc1ccc(OCC(=O)NNC(=S)NC(=O)C2CC2)c(Br)c1,i,i,i,48,i,i
CCS(=O)(=O)NCc1ccc2c(c1)cc(C)n2C,i,i,i,i,i,i
O=C(NC1=NCCS1)c1csc2ccccc12,i,i,i,50,i,i
CCCS(=O)(=O)N1CCCC(C(=O)NCCCN(CC)c2cccc(C)c2)C1 (configuration not stated),i,i,i,i,+,i
O=C(COc1ccccc1Cl)Nc1cc(-n2ccc3ccccc32)ncn1,i,nt,nt,nt,nt,nt
COC(=O)N1CCc2ccc(NS(=O)(=O)CC34CCC(CC3=O)C4(C)C)cc2C1 (configuration not stated),i,nt,nt,nt,nt,nt
CC(=O)N1CC[n+]2c(-c3ccc(Cl)cc3)csc21,i,i,i,66,i,i
Cc1[nH]n(-c2ccccc2)c(=O)c1N=Nc1nccs1,i,i,i,35.7,i,i
CC(O)(CNC(=O)CCS(=O)(=O)c1ccccc1)c1ccc2c(c1)OCO2 (configuration not stated),i,nt,nt,nt,nt,nt
CCn1ccnc1CNCc1cn(-c2cc(C)ccc2C)nc1-c1ccccc1,87.4,i,i,i,i,i
SMILES,PriA SSB inh,PrPC TRFRET,3CLpro inhibitor,PfHsp40 yeast,BH1578 lux ind,PrP 5UTR inh
O=C(NN=Cc1cccc2ccccc12)c1ccncc1,i,nt,nt,nt,nt,nt
Cc1ccc2[nH]c3nc(SCCN4CCOCC4)nnc3c2c1,i,i,i,i,i,i
O=C(c1c[nH]c(=O)n(Cc2ccccc2Cl)c1=O)N1CCN(c2ncccn2)CC1,i,nt,nt,nt,nt,nt
CC(=O)c1ccc(Sc2ccccc2N)c([N+](=O)[O-])c1,i,i,i,i,i,i
Cc1cc(N=Nc2ccccc2C)ccc1N,81,i,nt,i,i,i
COc1cccc(CNc2ncnc3ccc(-c4c(C)noc4C)cc23)c1,i,i,nt,33,i,i
CNc1sc(C(=O)c2ccc(F)cc2)c(N)c1-c1nc2ccccc2s1,i,i,i,i,i,i
CC(C)CN(CC(C)C)S(=O)(=O)c1ccc(C(=O)Nc2nccs2)cc1,i,nt,nt,nt,nt,nt
CC(C)Nc1nc(NC(C)C)nc(N(C)N)n1,65.3,i,i,i,i,i
COc1ccccc1NC(=O)Cn1c2c(cc(C#N)c1=O)C(=O)CC(C)(C)C2,i,nt,nt,nt,nt,nt
CN(C)CCCNC(=O)c1ccc(-c2cc(O)c3ncccc3c2)cc1,83.3,i,nt,i,i,i
S=C1NC[C@H](c2ccccc2)N1CCCCC1CCCCC1,i,i,nt,330,i,i
NC(=NOC(=O)CCC1CCCC1)c1ccccn1,i,nt,nt,nt,nt,nt
C=CS(=O)(=O)c1ccc(Oc2ccc(S(=O)(=O)C=C)cc2)cc1,i,64,i,i,i,i
CS(=O)(=O)N1C2CCC1CC(NC(=O)CSc1ccc(F)cc1)C2 (configuration not stated),i,nt,nt,nt,nt,nt
COc1ccc(NS(=O)(=O)c2ccc(S(=O)(=O)N3CCOCC3)cc2)cc1,i,i,i,i,i,i
CSC(=S)N/N=C/c1ccccc1,nt,i,i,257.1,i,i
